NS1 inh – qHTS Assay for Inhibitors of Influenza NS1 Protein Function; 0.4% of 270,000 active; Potency, µM (top dose mostly 46.1 µM); calls by dose curve; also: actives are rising curves; nearly all actives have a fitted effect of over 50% in size
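Growth recovery, yeast-based: influenza A NS1 expressed in S. cerevisiae causes slow growth, and suppressors are detected by OD600. The parent strain without NS1 is used as positive control.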
Shiga inhibitor – A qHTS for Small Molecule Inhibitors of Shiga Toxin | Vero cells, Shiga toxin protein synthesis inhibition reporter | inhibition, % at 38.7 µM | 9.2% of 290,000 active | AID 2315, 2010; in the data active = inhibition mostly above about 28%, no sharp cut-off; inactive = mostly below about 43%
CHX counter – Cycloheximide Counterscreen for Small Molecule Inhibitors of Shiga Toxin | cell reporter, cycloheximide protein synthesis inhibition counterscreen | max response, % | 12% of 300,000 active | AID 2314, 2010; in the data active = max response mostly above about 13%, no sharp cut-off; inactive = mostly below about 14%; also: read at 38.3 µM for the half of the compounds with a filed dose
Pf growth 96h – Primary qHTS for delayed death inhibitors of the malarial parasite plastid, 96 hour incubation | P. falciparum luciferase reporter growth, 96 h | Potency, µM (doses to about 28.7 µM), usual class: inhibitors | 6.9% of 320,000 active
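Plates of compound plus infected erythrocytes (2% hematocrit, 0.05% parasitemia final) incubate 96 hours, 37 C, 5% CO2. Detection reagent added; reduced luminescence from the parasites' luciferase reporter flags inhibition.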
Giardia FBPA inh – qHTS Assay for Inhibitors of Fructose-1,6-bisphosphate Aldolase from Giardia Lamblia | A8B2U2 | purified Giardia FBPA | Potency, µM (highest dose often 59.6 µM), actives largely listed as inhibitors | 0.71% of 290,000 active | AID 2451, 2010; also: nearly all actives have a fitted effect of over 55% in size
Target sequence (A8B2U2 whole entry, looked up): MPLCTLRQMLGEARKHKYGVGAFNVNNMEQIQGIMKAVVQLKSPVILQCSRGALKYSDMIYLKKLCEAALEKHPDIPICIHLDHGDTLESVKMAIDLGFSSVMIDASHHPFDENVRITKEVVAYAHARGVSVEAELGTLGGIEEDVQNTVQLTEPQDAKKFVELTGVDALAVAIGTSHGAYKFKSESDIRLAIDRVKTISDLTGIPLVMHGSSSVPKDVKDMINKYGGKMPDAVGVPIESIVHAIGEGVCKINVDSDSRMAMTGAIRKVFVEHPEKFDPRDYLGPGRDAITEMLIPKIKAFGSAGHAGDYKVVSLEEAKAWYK
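Giardia FBPA (40 nM reagent) was preincubated 10 min at RT with compound (up to 57.5 uM final), then substrate plus GAPDH/TPI/NAD/arsenate coupling system with diaphorase/resazurin was added; resorufin fluorescence (525/598 nm) was read after 20 min.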
Pf growth 48h – Primary qHTS for delayed death inhibitors of the malarial parasite plastid, 48 hour incubation. 5.9% of 310,000 active. P. falciparum luciferase growth in erythrocytes, 48 h. Potency, µM (highest dose often 28.7 µM), most hits filed as inhibitors
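Erythrocytes infected with P. falciparum carrying an integrated firefly luciferase reporter (2% hematocrit, 0.1% parasitemia final) were exposed to compounds in RPMI 1640 with 0.5% Albumax at 37 C, 5% CO2. Growth inhibition was scored as reduced luminescence.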
Large screens that a line does not name were inactive. Hits are enriched below; roughly 21% of the tested compounds scored in any of these assays. Unless noted, calls follow the shape of the dose curve; as a rule, active = well fitted curve in the direction sought with a large enough effect; inconclusive = small, poorly fitted or top-dose-only effect, or another doubt; inactive = no such curve, though single readings can be large; an effect the other way counts as inactive or inconclusive.

CC(=O)Cc1nsc(NC(=O)c2ccc(-c3cccc(Cl)c3)o2)n1	none (no result: NS1 inh)
CC(=O)N1N=C(c2ccc(Cl)cc2)CC1c1ccc([N+](=O)[O-])cc1 (stereo unspecified)	none
CCCCCc1cc(=O)oc2c(C(CCN3CCN(c4ccccc4)CC3)c3ccc4c(c3)OCO4)c(OC)cc(OC)c12 (stereo unspecified)	NS1 inh inconclusive, Pf growth 96h 5.2µM, Pf growth 48h 7.4µM
C/C(CC(=O)Nc1ccc2c(c1)OCCO2)=N\NC(=O)c1ccccc1Cl	CHX counter 20.5
CC(C)(C)c1ccc(C(=O)Oc2ccc3c(c2)OCC3=O)cc1	Shiga inhibitor 85.6, CHX counter 53.9 (no result: Pf growth 96h)
CN1CCN(c2nc(-c3cccs3)cs2)CC1	CHX counter 27.1 (no result: NS1 inh)
CS(=O)(=O)N1CCC(Oc2ccccc2C(=O)N2CCCCC2CO)CC1 (stereo unspecified)	Pf growth 96h inconclusive
COc1cc(/C=C/c2ccc3c(Br)cc(Br)c(O)c3n2)ccc1O	Pf growth 96h 3.7µM, Giardia FBPA inh inconclusive, Pf growth 48h 9.3µM
Cc1ccccc1SCCNC(=O)CCc1ccccc1	Shiga inhibitor 28
Cc1[nH]c2ccccc2c1C(=O)COc1ccccc1F	CHX counter 24.8
CC(=C/c1ccccc1)/C=N/NC(=O)c1cccs1	Shiga inhibitor 78, CHX counter 36
COc1ccc2c(C)c(C(=O)N3CCN(Cc4ccccc4)CC3)oc2c1	Pf growth 96h inconclusive, Giardia FBPA inh inconclusive
CCn1cc(C(=O)NCC(C)C)c(=O)c2cc(F)c(N3CCN(C)CC3)cc21	none
COC(=O)c1ccc(NC(=O)COc2coc(CN3CCc4ccccc43)cc2=O)cc1	Pf growth 48h inconclusive (no result: NS1 inh, Shiga inhibitor, CHX counter, Giardia FBPA inh)
Cc1ccc(C2=Nc3ccccc3N=C(c3ccc([N+](=O)[O-])cc3)C2)c(O)c1	Shiga inhibitor 166.2, CHX counter 25.7, Pf growth 96h inconclusive
CCc1cc2c(s1)c1cnn(Cc3ccccc3F)c(=O)c1n2C	none (no result: NS1 inh, Pf growth 96h, Giardia FBPA inh, Pf growth 48h)
O=C(COc1ccc(Cl)cc1)N1CCN(Cc2ccccc2)CC1	none (no result: Pf growth 48h)
O=C(/C=C/c1ccccc1[N+](=O)[O-])NCc1ccc(Cl)cc1	none
Cc1ccc(CNC(=O)[C@]2(C(F)(F)F)C[C@H](CCc3ccccc3)CCCO2)o1	none (no result: NS1 inh, Pf growth 96h, Pf growth 48h)
CC(=O)Nc1ccc(NC(=O)CC23CC4CC(CC(C4)C2)C3)cc1	Pf growth 96h inconclusive (no result: Giardia FBPA inh)
CC(C)CC1NC(=O)c2ccccc2-n2c1nc1ccc(F)cc1c2=O (stereo unspecified)	none (no result: NS1 inh, Shiga inhibitor, CHX counter, Giardia FBPA inh)
O=c1c2[nH]c3ccc(F)cc3c2nc2n1CCCS2	Shiga inhibitor 54, CHX counter 25 (no result: NS1 inh)
CCc1ccc(C(=O)N2CCC(c3nc4ccccc4s3)CC2)cc1	Pf growth 96h 3.3µM
CN(C)c1ccc(C(=O)N=c2sccn2C)cc1[N+](=O)[O-]	Shiga inhibitor 41.8, CHX counter 18.0 (no result: Giardia FBPA inh)
CCn1c(SCC(=O)Nc2nc(C)cs2)nnc1-c1ccncc1	Pf growth 96h inconclusive (no result: Giardia FBPA inh)
COc1cc2cc(C#N)c(SCC(=O)Nc3cc(C)on3)nc2cc1OC	Pf growth 48h inconclusive
Cc1ccc(-c2nnc(SCc3ccccc3F)o2)cc1	Shiga inhibitor 63, CHX counter 44
COc1ccc(S(=O)(=O)N(CC(C)C)C2CCS(=O)(=O)C2)cc1OC (stereo unspecified)	none (no result: NS1 inh, Shiga inhibitor, CHX counter, Giardia FBPA inh)
Cc1ccc(CONC(=O)c2ccccc2)cc1	Shiga inhibitor 67, CHX counter 40
C/C(=N/Oc1nc(C)cc(C)n1)c1ccccc1	CHX counter 19 (no result: Pf growth 48h)
COc1ccc(Br)cc1S(=O)(=O)n1nc(C)cc1C	Pf growth 96h inconclusive
CCOc1ccc(S(=O)(=O)NCCC(=O)N2CC=C(c3ccccc3)CC2)cc1	Pf growth 96h inconclusive, Pf growth 48h 9.28µM (no result: NS1 inh, Shiga inhibitor, CHX counter, Giardia FBPA inh)
O=C1CC(c2ccc(O)c(O)c2)Oc2c1ccc(O)c2O (stereo unspecified)	Pf growth 96h 2.08µM, Giardia FBPA inh inconclusive, Pf growth 48h inconclusive
O=C(NNC(=S)Nc1ccc(F)cc1)C1[C@H]2CCCC[C@@H]12 (stereo partly specified)	none
Cc1c(N(C(=O)CNC(=O)c2ccccc2)C2(C(=O)NC3CCCCC3)CCCCC2)c(=O)n(-c2ccccc2)n1C	Pf growth 96h inconclusive, Pf growth 48h 5.9µM (no result: NS1 inh)
O=C(CN1CCCCC1)NN(Cc1ccccc1)c1ccccc1	Pf growth 96h inconclusive, Giardia FBPA inh inconclusive
CCN(CC)c1ccc(NC2CC(=O)N(CCc3ccc(OC)cc3)C2=O)cc1 (stereo unspecified)	Pf growth 96h 1.85µM, Giardia FBPA inh inconclusive, Pf growth 48h 4.65µM
CC(C)CC(=O)Nc1ccc(C(=O)COc2ccc(-c3nnco3)cc2)cc1	Pf growth 96h 2.1µM, Pf growth 48h inconclusive
O=C(Nc1ccc(C2=NCCN2)cc1)c1ccc(C(=O)Nc2ccc(C3=NCCN3)cc2)c([N+](=O)[O-])c1	Pf growth 96h 0.147µM, Pf growth 48h 0.37µM
O=C(c1ccc(S(=O)(=O)N2CCC(c3nc4ccccc4[nH]3)CC2)cc1)N1CCOCC1	Pf growth 96h inconclusive, Giardia FBPA inh inconclusive, Pf growth 48h inconclusive
O=C(NC(C(=O)N/N=C/c1c2ccccc2cc2ccccc12)c1n[nH]c(=O)c2ccccc12)c1ccccc1 (stereo unspecified)	Pf growth 96h 13µM, Pf growth 48h 12µM
CCOC(=O)c1c(C)[nH]c(C2=NNC(=Nc3ccccc3)SC2)c1C	Shiga inhibitor 29.6, CHX counter 20.5, Pf growth 96h 3.7µM, Giardia FBPA inh inconclusive, Pf growth 48h 3.29µM
O=C(Nc1ccnn1C1CCN(C/C=C/c2ccccc2)CC1)C1CCCC1	Pf growth 96h inconclusive, Pf growth 48h 13µM (no result: Giardia FBPA inh)
CCCCc1ccc(/C(C)=N/NC(=O)C2CCCC2)cc1	Pf growth 96h inconclusive
COc1cccc(OC)c1C(=O)Nc1ccc(C(=O)NCc2ccccc2)cc1	Pf growth 96h inconclusive
O=C(NC1CCCC1)C(c1ccccc1F)N(C(=O)c1csnn1)c1ccccc1 (stereo unspecified)	none
COc1ccc(CN2CCNC(=O)C2CC(=O)NCC(C)(C)N2CCOCC2)cc1C (stereo unspecified)	Pf growth 96h inconclusive (no result: Giardia FBPA inh)

Source: PubChem BioAssay
